From PubChem
This is one part of a sample in which hits are shown more often than they occur.
TbPYK inhibitor = blocks Trypanosoma brucei pyruvate kinase. Potency, µM (titrated, usually from 76.8 µM), for inactives: at the highest dose activity, negative = inhibition, usual class: inhibitors. AID 624173. TbPYK enzyme, Kinase-Glo Plus ATP luminescence, 45 min. Q57TT1. 410,000 tested, 0.12% active; also: potency is read from the fitted curve at half-maximal effect; % is scaled to controls: 0 for no effect and ±100 for the full control effect; nearly all actives have a fitted effect of over 50% in size
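TbPYK + substrate in 50 mM TEA pH 7.2, 100 mM KCl, 10 mM MgCl2, 0.05% BSA, 0.01% Tween-20; cpd pinned; ADP 130 uM final; 45 min RT; Kinase-Glo Plus 10 min; luminescence endpoint.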
Giardia FBPA inh = blocks Giardia fructose-bisphosphate aldolase activity. 290,000 tested, 0.71% active. A8B2U2. Potency, µM (series often up to 59.6 µM), without a hit: at the top dose activity, negative = inhibition, hits mostly inhibitors. purified Giardia FBPA; also: potency is read from the fitted curve at half-maximal effect; % is scaled to controls: 0 for no effect and ±100 for the full control effect; nearly all actives have a fitted effect of over 55% in size
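40 nM FBPA preincubated 10 min at RT with compound (up to 57.5 uM final), then substrate plus GAPDH/TPI/NAD/arsenate coupling and diaphorase/resazurin added. Fluorescence read after 20 min at RT, 525/598 nm.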
RE007 growth inh = less growth of the S. pombe RE007 Vpr strain. S. pombe RE007 Vpr strain, BacTiter-Glo ATP luminescence, 24 h. Potency, µM (highest dose often 92.2 µM), inactives show top-dose activity change, negative = less growth, actives largely listed as inhibitors. 360,000 tested, 0.21% active. AID 651644; active = well fitted falling curve with a large enough effect; inconclusive = small, poorly fitted or top-dose-only effect; inactive = no such curve, though single readings can be large or run the other way; also: potency is read from the fitted curve at half-maximal effect; % is scaled to controls: 0 for no effect and ±100 for the full control effect; nearly all actives have a fitted effect of over 50% in size
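Fission yeast RE007 carrying one integrated HIV-1 vpr copy, seeded at OD 0.01 in PMG+AL medium with 23 nL pinned compound. Grown 24 h at 30 degrees; viability read by BacTiter-Glo luminescence after 5 min.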
LmPK inh = LmPK (Leishmania mexicana) enzyme inhibition; Q27686; purified LmPK, Kinase-Glo ATP luminescence, 1 h; Potency, µM (highest dose often 57.5 µM), inactives show at the highest dose activity change, negative = inhibition, actives largely listed as inhibitors; 290,000 tested, 0.37% active; also: potency is read from the fitted curve at half-maximal effect; % is scaled to controls: 0 for no effect and ±100 for the full control effect
Target sequence (Q27686 whole entry, looked up): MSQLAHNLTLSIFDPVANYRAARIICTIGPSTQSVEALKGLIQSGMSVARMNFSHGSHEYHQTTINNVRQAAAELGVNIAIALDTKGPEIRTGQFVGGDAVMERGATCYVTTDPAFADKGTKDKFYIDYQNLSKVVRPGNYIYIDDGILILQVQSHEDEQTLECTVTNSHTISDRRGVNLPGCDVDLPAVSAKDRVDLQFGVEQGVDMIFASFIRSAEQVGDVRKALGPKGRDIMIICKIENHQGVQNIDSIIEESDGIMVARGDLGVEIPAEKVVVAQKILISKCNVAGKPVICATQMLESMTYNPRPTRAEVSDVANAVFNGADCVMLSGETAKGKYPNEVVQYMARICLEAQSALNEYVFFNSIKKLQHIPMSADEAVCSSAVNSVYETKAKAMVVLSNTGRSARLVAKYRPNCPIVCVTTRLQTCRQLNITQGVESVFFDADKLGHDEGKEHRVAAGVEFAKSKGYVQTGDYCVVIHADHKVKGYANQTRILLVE
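Purified LmPK (0.1 nM) with 0.5 mM PEP and 0.1 mM ADP in imidazole buffer pH 7.2 with MgCl2/KCl, 1 h at room temperature. ATP formed was read by luciferase luminescence and normalized to no-enzyme and uninhibited controls.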
Shiga inhibitor = blocks Shiga toxin action in Vero cells; Vero cells, Shiga toxin protein synthesis inhibition reporter; inhibition, % at 38.7 µM; 290,000 tested, 9.2% active; AID 2315; in the data active = inhibition mostly above about 28%, no sharp cut-off; inactive = mostly below about 43%; also: 0% is about no effect
Cycloheximide cs = counter-screen hit for Shiga toxin inhibitors, cycloheximide; max response, %; AID 2314; cell reporter, cycloheximide protein synthesis inhibition counterscreen; 300,000 tested, 12% active; in the data active = max response mostly above about 13%, no sharp cut-off; inactive = mostly below about 14%; also: read at 38.3 µM for the half of the compounds with a filed dose; 0% is about no effect
The depositor's hits bear a star; [ ] = dose if it differs, or a comment. Unless noted, calls follow the shape of the dose curve; as a rule, active = well fitted curve in the direction sought with a large enough effect; inconclusive = small, poorly fitted or top-dose-only effect, or another doubt; inactive = no such curve, though single readings can be large; an effect the other way counts as inactive or inconclusive.

Results for COc1cc(/C=C2/C(=N)N3C(=NC2=O)SN=C3S(C)(=O)=O)ccc1OS(=O)(=O)c1ccccc1 ?
LmPK inh: 2%; Shiga inhibitor: 45*; Cycloheximide cs: 8

Results for Nc1nc(-c2ccc(NC(=O)c3ccco3)cc2)cs1 ?
TbPYK inhibitor: 1%; Giardia FBPA inh: 1%; RE007 growth inh: -24%; LmPK inh: -18%; Shiga inhibitor: 40*; Cycloheximide cs: 17*

How did CCn1cc(/C=C(\NC(=O)c2ccc(OC)c(OC)c2)C(=O)NCCCN2CCOCC2)c2ccccc21 do in these assays?
TbPYK inhibitor: 29%; Giardia FBPA inh: -2%; RE007 growth inh: -8%; LmPK inh: -4%; Shiga inhibitor: -3; Cycloheximide cs: -2

What do the screens show for `O=C(Nc1nccs1)c1ccc(N2C(=O)[C@@H]3[C@H](C2=O)[C@H]2C=C[C@@H]3C2)cc1`?
TbPYK inhibitor: -1%; Giardia FBPA inh: -1%; RE007 growth inh: 7%; LmPK inh: 1%; Shiga inhibitor: 54*; Cycloheximide cs: 26*

How did CC1=[N+](CC(=O)c2ccccc2)CCn2cccc21 do in these assays?
TbPYK inhibitor: -9%; Giardia FBPA inh: -8%; RE007 growth inh: -6%; LmPK inh: 7%; Shiga inhibitor: 58*; Cycloheximide cs: 34*

How did Cc1ccc(NC(=O)CN(C)C(=O)CSc2nncn2C)cc1 do in these assays?
TbPYK inhibitor: -1%; Giardia FBPA inh: 5%; RE007 growth inh: 12%; LmPK inh: 3%; Shiga inhibitor: -14; Cycloheximide cs: -6

How did C(=C\c1nc2ccccc2[nH]1)/c1ccccc1 do in these assays?
TbPYK inhibitor: inconclusive; Giardia FBPA inh: -22%; RE007 growth inh: 32µM*; LmPK inh: 8.9µM*; Shiga inhibitor: 68*; Cycloheximide cs: 21*

How did CC(C)(C)c1cc(C(=O)NCCN2CCCC2)cc(C(C)(C)C)c1 do in these assays?
TbPYK inhibitor: 2%; Giardia FBPA inh: -4%; RE007 growth inh: -8%; LmPK inh: -2%; Shiga inhibitor: -16; Cycloheximide cs: -2

How did Cc1nnsc1C(=O)NNc1ccc(C(C)C)cc1 do in these assays?
TbPYK inhibitor: -6%; Giardia FBPA inh: -3%; RE007 growth inh: 4%; LmPK inh: -14%; Shiga inhibitor: 59*; Cycloheximide cs: 40*

How did COc1ccc(CCN2CCCC(CN(C)C(=O)c3ccoc3)C2)cc1 (stereo not drawn) do in these assays?
TbPYK inhibitor: -3%; RE007 growth inh: -13%; LmPK inh: 3%; Shiga inhibitor: 142*; Cycloheximide cs: 52*

How did NC(=O)c1ccc(C(F)(F)F)n(Cc2ccc(Cl)cc2)c1=O do in these assays?
TbPYK inhibitor: -4%; Giardia FBPA inh: -1%; RE007 growth inh: 7%; LmPK inh: 1%; Shiga inhibitor: -8; Cycloheximide cs: 25*

How did COc1cc(C(=O)Nc2ccc(Cl)c(C(F)(F)F)c2)cc(OC)c1OC do in these assays?
TbPYK inhibitor: 33%; Giardia FBPA inh: -1%; RE007 growth inh: -2%; LmPK inh: -1%; Shiga inhibitor: 9; Cycloheximide cs: 5

Results for COc1ccc(S(=O)(=O)N2CCSC2C)cc1C (stereo not drawn) ?
TbPYK inhibitor: -2%; Giardia FBPA inh: 9%; RE007 growth inh: -21%; LmPK inh: 3%; Shiga inhibitor: 2; Cycloheximide cs: 1

How did Cc1ccc(COc2ccc(-c3cc(C(F)(F)F)n4nc(C)cc4n3)cc2)cc1 do in these assays?
TbPYK inhibitor: -7%

What do the screens show for `O=c1[nH]c(=S)n(C2CC2)c(O)c1C=NCc1cccnc1`?
TbPYK inhibitor: -1%; Giardia FBPA inh: -1%; RE007 growth inh: -8%; LmPK inh: -1%; Shiga inhibitor: 6; Cycloheximide cs: -2

Results for COc1ccc(C(=O)N/N=C/c2c[nH]c3ccccc23)cc1 ?
TbPYK inhibitor: -8%; Giardia FBPA inh: 25%; RE007 growth inh: -17%; LmPK inh: 2%; Shiga inhibitor: 69*; Cycloheximide cs: 31*

What do the screens show for `COc1ccc(CC2=CC(=O)c3ccccc3C2=O)cc1`?
TbPYK inhibitor: inconclusive; Giardia FBPA inh: inconclusive; RE007 growth inh: inconclusive; LmPK inh: -7%; Shiga inhibitor: 123*; Cycloheximide cs: 56*

Results for COCCn1c(SCC(=O)Nc2ncc(C)s2)nc2sc3c(c2c1=O)CCC3 ?
Giardia FBPA inh: -5%; LmPK inh: 7%; Shiga inhibitor: 38; Cycloheximide cs: 25*

How did CC(=O)Nc1nccc(-c2cc(-c3ccccc3)no2)n1 do in these assays?
TbPYK inhibitor: 0%; Giardia FBPA inh: 2%; RE007 growth inh: -22%; LmPK inh: -13%; Shiga inhibitor: 53*; Cycloheximide cs: 30*

What do the screens show for `CCOC(=O)C(C)n1cnc2sc3c(c2c1=O)CCC3` (stereo not drawn)?
TbPYK inhibitor: 0%; Giardia FBPA inh: -8%; RE007 growth inh: 19%; LmPK inh: 1%; Shiga inhibitor: -11; Cycloheximide cs: -7

What do the screens show for `O=C(Cn1c(=O)c(CNc2ccccc2)cc2cc3c(cc21)OCCO3)Nc1ccccc1Cl`?
TbPYK inhibitor: 2%; Shiga inhibitor: 21; Cycloheximide cs: 13

Results for CC1CCC(NC(=O)CCN2C(=O)C3C4C=CC(C4)C3C2=O)CC1 (stereo not drawn) ?
TbPYK inhibitor: 0%; Giardia FBPA inh: -1%; RE007 growth inh: 7%; LmPK inh: -1%; Shiga inhibitor: -7; Cycloheximide cs: -3

Results for O=C(N/N=C/c1ccccc1)c1cccc2ccccc12 ?
TbPYK inhibitor: -8%; RE007 growth inh: 10%

What do the screens show for `Cc1ccsc1/C=N/N1CCOCC1`?
TbPYK inhibitor: -11%; Giardia FBPA inh: 2%; RE007 growth inh: -10%; LmPK inh: -5%; Shiga inhibitor: 13; Cycloheximide cs: 2

How did NS(=O)(=O)c1ccc2nc(NC(=O)Nc3ccc(F)cc3)sc2c1 do in these assays?
TbPYK inhibitor: -2%; Giardia FBPA inh: -10%; RE007 growth inh: -14%; LmPK inh: -4%; Shiga inhibitor: 54*; Cycloheximide cs: 46*

Results for CSc1nnc2c(n1)c(C)nn2-c1ccc(C)cc1 ?
TbPYK inhibitor: -13%; Giardia FBPA inh: 0%; RE007 growth inh: -8%; LmPK inh: 1%; Shiga inhibitor: 23; Cycloheximide cs: 20*

Results for CC(=O)c1cccc(NC(=S)NC(=O)c2ccccc2)c1 ?
TbPYK inhibitor: 2%; Giardia FBPA inh: inconclusive; RE007 growth inh: 25%; LmPK inh: 2%; Shiga inhibitor: 103*; Cycloheximide cs: 46*

What do the screens show for `CCNC(=S)NNC(=O)c1csc(C)c1`?
TbPYK inhibitor: -4%; Giardia FBPA inh: 4%; RE007 growth inh: 1%; LmPK inh: -1%; Shiga inhibitor: 5; Cycloheximide cs: 6
